The record followed here is PubChem BioAssay AID1851 (National Center for Advancing Translational Sciences (NCATS), 2009).

Values joined by “and” are separate entries in the source; they are usually repeats but may differ in a detail not shown here. Equal entries are not always repeated. Out of some 16,000 compounds screened, about 4,000 (25%) were called active. Inconclusive results (about 26%) are left out. Calls follow the shape of the dose curve; as a rule, active = well fitted curve in the direction sought with a large enough effect; inconclusive = small, poorly fitted or top-dose-only effect, or effect the other way; inactive = no such curve, though single readings can be large or run the other way. A selection follows. Where a structure was tested more than once in an assay, its records may differ in their call.
% is scaled to controls: 0 for no effect and ±100 for the full control effect.

For the experiment, the target named is Cytochrome P450 2C9 (Homo sapiens) (UniProt P11712). In words: Cytochrome panel assay with activity outcomes. The settings on record: recombinant CYP, pro-luciferin dealkylation, luminescence, p450-cyp2c9; series mostly up to 57.1 µM; activity, negative = inhibition: at the top concentration.
Chain of Cytochrome P450 2C9 (Homo sapiens) (P11712 whole entry, looked up): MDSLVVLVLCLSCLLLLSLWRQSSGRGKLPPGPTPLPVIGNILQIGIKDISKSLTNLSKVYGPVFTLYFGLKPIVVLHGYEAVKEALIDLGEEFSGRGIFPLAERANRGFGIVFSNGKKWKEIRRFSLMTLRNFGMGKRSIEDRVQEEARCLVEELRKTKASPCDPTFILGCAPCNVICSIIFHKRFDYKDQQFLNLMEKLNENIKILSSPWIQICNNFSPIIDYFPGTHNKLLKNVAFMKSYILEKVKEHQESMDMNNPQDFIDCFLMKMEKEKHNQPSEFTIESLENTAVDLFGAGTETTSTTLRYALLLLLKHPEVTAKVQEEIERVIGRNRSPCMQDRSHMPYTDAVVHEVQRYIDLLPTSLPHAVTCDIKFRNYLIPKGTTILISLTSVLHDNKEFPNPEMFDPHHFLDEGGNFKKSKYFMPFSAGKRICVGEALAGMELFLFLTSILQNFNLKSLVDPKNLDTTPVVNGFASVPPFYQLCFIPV
As a reminder, the AC50 is the midpoint of the concentration-response curve, whichever way the signal moves. Consider `CCCCN1C(=O)C(NC(=O)C2CC2)(C(F)(F)F)C2=C1CC(C)(C)CC2=O` (stereo not given), for which the AC50 was 6.31 µM (active).
On the same count and under the same terms, under `O=[N+]([O-])C1=CC=C2C(=NC3(CCCCC3)N2O)C1=NC1CCCCC1` stands 3.55 µM (active); under `CCOC(=O)N1N=C(c2ccccc2)CC1(O)C(F)(F)F` (stereo not given), 10 µM (active).
For the molecule `COc1ccc(C(=O)Nc2ccc(NC(=O)c3ccco3)c(Cl)c2)cc1OC`, the “activity, negative = inhibition” value is -6.18% (inactive).
Same read-out and setting: next, `CS(=O)(=O)Nc1cccc(-c2cc(NCc3ccccc3)ncn2)c1`: 22.3% [at 2.29 µM] (inactive).
Still for that read-out and setting: next, `S=C1SCN(C2CCCCCCCCCCC2)CN1C1CCCCCCCCCCC1`: -14.2% [at 11.4 µM] (inactive).
Consider `CC(C)N=c1cc2n(-c3ccc(Cl)cc3)c3ccccc3nc-2cc1Nc1ccc(Cl)cc1`, for which the activity, negative = inhibition is -15.2% [at 25.6 µM] (inactive).
For `COc1ccc(Cc2n[nH]c(=O)c3ccccc23)cc1OC`, the AC50 is 25.1 µM (active).
Same read-out and setting: under `CCOC(=O)C1(S(=O)(=O)c2ccc(Cl)cc2)CCN(Cc2ccc(Cl)cc2)CC1` stands 3.55 µM (active).
Consider `C=C(C)[C@@H]1CC=C(C(=O)O)CC1`, for which the “activity, negative = inhibition” value was 3.86% (inactive).
As to `O=C(O)[C@@H](O)Cc1ccccn1`, the activity, negative = inhibition was -2.15% [at 11.4 µM] (inactive).
The same measure, in the same setting: next, `CC(=O)Nc1nc(NC(C)=O)c2[nH]c(CO)nc2n1`: 15.3% [at 11.4 µM] (inactive); `Cc1cn(CC[C@H](N)C(=O)O)c(=O)[nH]c1=O`: 23.1% [at 11.4 µM] (inactive).
As to `CON(c1nc(N(C)C)nc(N(C)C)n1)S(=O)(=O)c1ccccc1Cl`, the AC50 is 11.2 µM (active).
Regarding `O=C(NN1C(=O)c2ccccc2C1=O)C1CCCCC1`, the “activity, negative = inhibition” value was -28.6% (inactive).
Same read-out and setting: next, `O=C(O)CC1(CC(=O)O)Nc2ccccc2SC1=O`: -2.99% [at 11.4 µM] (inactive).
In the case of `CSc1n[nH]c(-c2sccc2OCc2ccc(C)cc2)n1`, the AC50 is 5.01 µM (active).
Still for that read-out and setting: under `O=c1cc(N2CCC(Cc3ccccc3)CC2)[nH]c(=O)n1C1CCCCC1` stands 12.6 µM (active).
With `NC(=O)c1cccc(N)c1`, the AC50 is 12.6 µM (active).
Turning to `O=C1/C(=C\c2ccc(Br)o2)SC(=Nc2ccccc2)N1c1ccccc1`, the AC50 is 0.398 µM (active).
In the case of `CC(=O)N1CCC2(CC1)CN(C(=O)Nc1cccc(C#N)c1)C2`, the “activity, negative = inhibition” value was -2.07% (inactive).
The same measure, in the same setting: under `N/N=C1/c2ccccc2N[C@H]1OC(=O)Nc1cccc(Cl)c1` stands -11.6% [at 11.4 µM] (inactive).
Still for that read-out and setting: under `NCC[C@H]1CCC[C@H](CCN)N1` stands 18.1% (inactive); under `COc1cc(C(=O)NC(=S)Nc2ccc3oc(=O)ccc3c2)cc(OC)c1OC`, -9.84% (inactive).
Regarding `C/C(=N/O)[C@@H]1C[C@H](CC(=O)O)C1(C)C`, the activity, negative = inhibition is -6.68% [at 11.4 µM] (inactive).
On to `Cc1cc(N2CCOCC2)nc(SCc2ccc(Cl)cc2Cl)n1`, for which the AC50 is 7.94 µM (active).
Turning to `COCCCNC(=O)/C=C/c1ccc(Cl)cc1`, the “activity, negative = inhibition” value was -22.2% (inactive).
For the molecule `CCCN1C(=O)/C(=C/c2ccc(C)s2)SC1=Nc1ccc(OC)cc1`, the AC50 was 7.94 µM (active).
Still for that read-out and setting: under `CC(C)(C)C(=O)[C@H]1[C@H](c2ccccc2)[C@@]2(N=C(c3ccccc3)OC2=O)C2c3ccccc3C=NN21` (stereo not given in full) stands 15.8 µM (active).
For `O=C(O)Cc1cc(I)c(Oc2ccc(O)c(I)c2)c(I)c1`, the AC50 is 5.01 µM (active).
Take `Cc1cc(C)c2c(N)c3ccccc3nc2n1`: the “activity, negative = inhibition” value was -20.2% (inactive).
On the same count and under the same terms, next, `O=C(O)CC(O)C(=O)O` (stereo not given): -7.21% (inactive).
On to `Cn1nc(C(=O)NC2CCCCC2)c2ccccc2c1=O`, for which the AC50 was 7.94 µM (active).
For `COC(=O)/C(=C\C(=O)c1ccccc1)Nc1cccc(C(F)(F)F)c1`, the AC50 was 15.8 µM (active).
For `Cc1ccc(S(=O)(=O)NCCSc2nnnn2C)cc1`, the “activity, negative = inhibition” value is -21.7% (inactive).
`N[C@@H](CO)C(=O)NNCc1ccc(O)c(O)c1O`: the “activity, negative = inhibition” value is -9.21% (inactive).
The same measure, in the same setting: under `O=C(c1cnccn1)N1CCC[C@@]2(CCN(C(c3ccccc3)c3ccccc3)C2)C1` stands -14.3% (inactive).
Turning to `CN1CCN(c2ncc3nc(-c4ccccc4)c(=O)n(CCc4ccccc4)c3n2)CC1`, the AC50 was 3.16 µM (active).
The same measure, in the same setting: next, `CC1CCc2cc(F)ccc2N1C(=O)CSc1nnc2c(n1)[nH]c1ccc(F)cc12` (stereo not given): 1.78 µM (active).
Consider `N#Cc1ccc(OC(=O)c2ccc(N=C(N)N)cc2)cc1`, for which the activity, negative = inhibition was 12.7% [at 11.4 µM] (inactive).
In the case of `CC(C)Cc1nnc(NC(=O)c2ccc([N+](=O)[O-])cc2)s1`, the “activity, negative = inhibition” value is -27.3% (inactive).
Same read-out and setting: under `COC(=O)c1c(C)nc2ccccc2c1C(=O)O` stands -8.6% (inactive).
Turning to `O=C(Cc1ccccc1I)Nc1ccccc1`, the AC50 was 25.1 µM (active).
As to `Cc1noc(NS(=O)(=O)c2cccc3c(N(C)C)cccc23)c1C`, the AC50 is 0.631 µM (active).
For the molecule `Nc1ccc(N=Nc2c(S(=O)(=O)O)cc3ccccc3c2S(=O)(=O)O)cc1`, the activity, negative = inhibition is 8.14% [at 11.4 µM] (inactive).
Turning to `CN(Cc1ccco1)c1ncnc2ccc(-c3cccnc3)cc12`, the activity, negative = inhibition was -16.8% [at 2.29 µM] (inactive).
Turning to `CCCNC(=O)OC[C@@H]1O[C@H](CCO/N=C(\C)CCN2CCc3nc(-c4ccccc4)c(-c4ccccc4)cc3C2)C=C[C@@H]1Oc1ccc(OC)cc1`, the AC50 is 2 µM (active).
`Cc1nc(SCC(=O)NCCc2ccc(Cl)cc2)nc(C)c1C`: the “activity, negative = inhibition” value is -28% (inactive).
The same measure, in the same setting: next, `COc1ccc(COC(=O)N/N=C2/C[C@@H](O)[C@@H](O)[C@@H]3[C@@H]4C(=O)N(c5cccc(Oc6ccccc6)c5)C(=O)[C@H]4CC[C@@H]23)cc1`: -7.36% [at 11.4 µM] (inactive).
As for `Cc1cc(Br)ccc1NC(=O)CCSc1ccccc1`, the AC50 was 8.91 µM (active).
Turning to `C[C@H](CN(C)C)C(=O)c1ccccc1C(=O)O`, the “activity, negative = inhibition” value was 4.19% [at 11.4 µM] (inactive).
`O=C(NN=C1C2CC3CC(C2)CC1C3)c1ccncc1`: the “activity, negative = inhibition” value was -27.1% (inactive).
With `CC(=O)C[C@H](O)[C@@H](NC(=O)OC(C)(C)C)C(C)C`, the “activity, negative = inhibition” value is -4.41% [at 11.4 µM] (inactive).
In the case of `O=C(Nc1ccc(-c2csc(-c3ccccc3)n2)cc1)c1ccccc1Cl`, the “activity, negative = inhibition” value is 5.47% (inactive).
`CCCOc1ccc(CSC(CC(=O)O)C(=O)O)cc1` (stereo not given): the “activity, negative = inhibition” value was -5.81% (inactive).
Still for that read-out and setting: next, `CCOC(=O)C(C(=O)NCc1ccc(C)cc1)c1ncc(C(F)(F)F)cc1Cl` (stereo not given): 10.8% (inactive).
Turning to `CN(Cc1ccco1)c1nc(-c2ccccc2C(F)(F)F)nc2ccccc12`, the activity, negative = inhibition is -1.38% [at 2.29 µM] (inactive).
In the case of `CCOc1ccc(C2=Nn3c(nnc3-c3ccco3)SC2)cc1`, the AC50 was 2.24 µM (active).
Same read-out and setting: under `CCCC(C(=O)Nc1nccs1)c1ccccc1` (stereo not given) stands 12.6 µM (active).
For `O=C(NNC(=S)Nc1ccccc1)C1CC1`, the “activity, negative = inhibition” value is -20.4% (inactive).
`COCCNc1ncnc2ccc(-c3cccc(NS(C)(=O)=O)c3)cc12`: the activity, negative = inhibition is 16.7% [at 2.29 µM] (inactive).
As to `CCCCN=c1sc(C(=O)OC)cc(=O)n1CCCC`, the “activity, negative = inhibition” value was -18.9% (inactive).
Same read-out and setting: under `C[C@H](O/N=C1/[C@H]2O[C@@H]2[C@@H](O)[C@H]2[C@H]1CCn1c(=O)n(-c3ccccc3)c(=O)n12)c1cn([C@H](CO)Cc2ccccc2)nn1` stands -5.06% [at 11.4 µM] (inactive) and -0.376% [at 11.4 µM] (inactive); under `CNc1cc(-c2ccccc2C)ncn1`, 21.7% [at 2.29 µM] (inactive).
In the case of `Cc1ccc(C2C3=C(CCCC3=O)Nc3nc(SCC(=O)NCc4ccco4)[nH]c(=O)c32)cc1` (stereo not given), the AC50 is 5.01 µM (active).
For the molecule `COC(=O)C/C=C\[C@@H](C)[C@@H](/C=N\O[C@@H](C)c1cn([C@H]2COC[C@H]2O)nn1)NS(=O)(=O)c1ccc(C)cc1`, the activity, negative = inhibition was 16% [at 11.4 µM] (inactive).
Take `CC1CCN(C(NC(=O)c2ccco2)C(=O)c2ccccc2)CC1` (stereo not given): the AC50 is 2.51 µM (active).
On to `CCOC(=O)C1=C(C)NC2=C(C(=O)C(C(=O)OCC)C(c3ccc(OC)cc3)C2)C1c1ccccn1` (stereo not given), for which the AC50 is 8.91 µM (active).
For the molecule `COC(=O)[C@@]1(Cc2ccccc2)[C@@H]2C(=CC(=O)[C@H]2CC(=O)C(=O)N(C)C)CN1C(=O)c1ccccc1`, the “activity, negative = inhibition” value was -29% (inactive).
On the same count and under the same terms, under `NC(=O)[C@H]1CC2(CC(c3cccc(NC(=O)c4ccccc4)c3)=NO2)CN1C(=O)[C@H]1CCC(=O)N1` (stereo not given in full) stands -2.82% (inactive).
On to `CC1CCCCN1c1nc(-c2ccncc2)nc2ccccc12` (stereo not given), for which the AC50 was 0.398 µM (active).
In the case of `CCOC(=O)c1c(NC(=O)c2c(C)noc2C)sc2c1CCCCC2`, the AC50 result is “inactive”.
With `N[C@@H](C(=O)O)c1ccc(C(=O)O)c(C(=O)O)c1`, the half-maximal activity concentration (AC50) was 12.6 µM (active) and inactive.
Take `CCOC(=O)c1c(-c2ccccc2)csc1NC(=O)c1cccc(N2C(=O)CCC2=O)c1`: the AC50 was 0.316 µM (active).
The same measure, in the same setting: under `CC(Oc1ccccc1)c1ccnn1S(=O)(=O)c1ccccc1` (stereo not given) stands 4.47 µM (active).
On to `CCOC(=O)C1CCCN(C(=O)c2cc3nc(-c4ccc5c(c4)OCO5)cc(C(F)(F)F)n3n2)C1` (stereo not given), for which the AC50 is 6.31 µM (active).
Take `N#[N+]c1ccc(Nc2ccccc2)cc1`: the “activity, negative = inhibition” value was 5.95% [at 11.4 µM] (inactive).
For the molecule `C1CCN(CC[C@@H]2CCCCN2)CC1`, the activity, negative = inhibition is 12.5% [at 11.4 µM] (inactive).
For `CCCCC1CCC(c2nc(-c3ccccn3)no2)CC1` (stereo not given), the AC50 is 14.1 µM (active).
Regarding `CNC(=O)c1c(I)c(C(=O)NCC(=O)Nc2c(I)c(C(=O)O)c(I)c(C(=O)NCCO)c2I)c(I)c(N(C)C(C)=O)c1I`, the activity, negative = inhibition is -7.59% [at 25.6 µM] (inactive).
Still for that read-out and setting: next, `Oc1c(CN2CCCCC2)cc(Br)c2cccnc12`: -18.6% (inactive).
Still for that read-out and setting: next, `COc1ccc(C(=O)N2CCC3(CCN(Cc4cc(C(F)(F)F)cc(C(F)(F)F)c4)CC3)CC2)cc1`: 13% (inactive).
For the molecule `Cn1cccc1C(=O)N1CCC2(CCCN(C(c3ccccc3)c3ccccc3)C2)CC1`, the AC50 is 12.6 µM (active).
As to `O=C(Nc1ccc(Cl)cc1)c1cnc(-c2ccccc2)nc1-c1ccccc1`, the AC50 is 0.794 µM (active).
For the molecule `CCCOc1ccc(C(=O)CCNc2ccc(C)c(Cl)c2)cc1`, the “activity, negative = inhibition” value is 1.11% (inactive).
Turning to `COCC(=O)N1CCC[C@@]2(CCN(Cc3ccccc3OC)C2)C1`, the “activity, negative = inhibition” value was 6.92% (inactive).
With `CN(Cc1cccc2ccccc12)Cc1cccc2ccccc12`, the activity, negative = inhibition is -23.2% [at 11.4 µM] (inactive).
For `CCCNC(=O)OC[C@@H]1O[C@H](CCO/N=C\c2ccc(C(=O)N3[C@H](c4ccc(C)cc4)[C@@H](C)CC[C@H]3C(=O)OC)cc2)C=C[C@@H]1Oc1ccc(OC)cc1`, the AC50 is 3.98 µM (active).
Take `O=[N+]([O-])c1ccc(-c2cnc(SCc3ccccc3Cl)[nH]2)cc1`: the AC50 is 3.98 µM (active).
For `C#CCSc1n[nH]c(-c2ccco2)n1`, the activity, negative = inhibition is 0.366% [at 11.4 µM] (inactive).
